Reference: PubChem BioAssay (NCATS)
Results filed as inconclusive are left out. Activity calls are given as the source filed them. Calls come from the whole dose curve; as a rule, active = well fitted curve in the direction sought with a large enough effect; inconclusive = small, poorly fitted or top-dose-only effect, or another doubt; inactive = no such curve, though single readings can be large; an effect the other way counts as inactive or inconclusive.

How the values were obtained:
[1] = tested on: Tov-21-G; test: Primary qHTS to identify gynecologic anti-cancer compounds using libraries of approved drugs and bioactive compounds (AID 1345084); details: Gynecologic cancer cell panel viability, ATPlite luminescence, 48 h; series mostly up to 57.5 µM; note: nearly all actives have a fitted effect of over 55% in size
In short: (§1)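 Cytotoxicity screen measuring ATP content by luciferase luminescence. Each compound is applied at five concentrations for 48 h at 37 C with 5% CO2.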

[2] = tested on: Tov112D; test: as above; details: Gynecologic cancer cell panel viability, ATPlite luminescence, 48 h; series mostly up to 57.5 µM
In short: as §1

[3] = Drug repurposing screens with cells derived from glioblastoma tumor samples (AID 1345199); details: GBM patient neurospheres viability, ATP luminescence, 48 h; note: nearly all actives have a fitted effect of over 40% in size; note: potency is the fitted concentration of half-maximal effect
In short: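 Four patient lines of CD133+ GBM neurospheres were screened at several concentrations; hits were retested in those lines plus three slower-growing GBM lines, using 48-hour treatment and ATP-based viability.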

[4] = at 20 µM (top of the series), tumour line C
[5] = at 21.2 µM (top of the series), tumour line B
[6] = at 21.2 µM (top of the series), tumour line D
[7] = at 45.9 µM (top of the series), tumour line B
[8] = at 45.9 µM (top of the series), tumour line D
[9] = at 46 µM (top of the series), tumour line A
[10] = at 46.1 µM (top of the series), tumour line C
[11] = at 21.3 µM (top of the series), tumour line A
% is set by controls: 0 for no effect and ±100 for the full control effect.

NCc1ccc(S(N)(=O)=O)cc1
inactive: outcome [1] | outcome [2] | activity, negative = cell killing [3, 4] 8.51% | activity, negative = cell killing [3, 5] -1.96% | activity, negative = cell killing [3, 6] -7.46%

CCCCCC(C)N (stereo not drawn)
inactive: outcome [1] | outcome [2] | activity, negative = cell killing [3, 7] -17% | activity, negative = cell killing [3, 8] -7.45% | activity, negative = cell killing [3, 9] -32% | activity, negative = cell killing [3, 10] -13.3%

Cn1cc(C(=O)[C@@H]2CCc3nc[nH]c3C2)c2ccccc21
inactive: outcome [1] | outcome [2]

COc1ccc(C(=O)NCc2ccc(OCCN(C)C)cc2)cc1OC
inactive: outcome [1] | outcome [2] | activity, negative = cell killing [3, 7] -21.3% | activity, negative = cell killing [3, 8] -4.36%

Cc1cc(OI)c(C(C)C)cc1-c1cc(C(C)C)c(OI)cc1C
inactive: outcome [1] | outcome [2] | activity, negative = cell killing [3, 7] -6.87% | activity, negative = cell killing [3, 8] -13.4% | activity, negative = cell killing [3, 10] 33.1%

CO[C@@]1(NC(=O)C(C(=O)O)c2ccc(O)cc2)C(=O)N2C(C(=O)O)=C(CSc3nnnn3C)CO[C@@H]21 (stereo partly drawn)
inactive: outcome [1] | outcome [2] | activity, negative = cell killing [3, 4] -17.7% | activity, negative = cell killing [3, 5] -0.689% | activity, negative = cell killing [3, 6] -3.96% | activity, negative = cell killing [3, 11] -23.1%

CCCCCOC(=O)Nc1nc(=O)n([C@@H]2O[C@H](C)[C@@H](O)[C@H]2O)cc1F
inactive: outcome [1] | outcome [2] | activity, negative = cell killing [3, 7] 3.4% | activity, negative = cell killing [3, 8] -3.99% | activity, negative = cell killing [3, 9] -16.9% | activity, negative = cell killing [3, 10] 7.27%

Cc1ccc(S(=O)(=O)NC(=O)NC2CCCCCCC2)cc1
inactive: outcome [1] | outcome [2] | activity, negative = cell killing [3, 7] -4.76% | activity, negative = cell killing [3, 8] 3.34% | activity, negative = cell killing [3, 9] -27.8%

C/C(=C(\CCO)SS/C(CCO)=C(\C)N(C=O)Cc1cnc(C)nc1N)N(C=O)Cc1cnc(C)nc1N
inactive: outcome [1] | outcome [2] | activity, negative = cell killing [3, 7] 0.803% | activity, negative = cell killing [3, 8] 1.23% | activity, negative = cell killing [3, 9] -2.85% | activity, negative = cell killing [3, 10] 0.411%

Cc1cc(NC(=O)C2=C(O)c3ccccc3S(=O)(=O)N2C)no1
inactive: outcome [1] | outcome [2] | activity, negative = cell killing [3, 7] -5.07% | activity, negative = cell killing [3, 8] -8.1% | activity, negative = cell killing [3, 10] -15.1%

O=C(NCCCN1CCOCC1)c1ccc(Cl)cc1
inactive: outcome [1] | outcome [2] | activity, negative = cell killing [3, 7] -1.61% | activity, negative = cell killing [3, 8] -16.9% | activity, negative = cell killing [3, 9] -28.4% | activity, negative = cell killing [3, 10] -13.2%

O=C(O)Cn1c(C(=O)Nc2nc(-c3ccccc3Cl)cs2)cc2ccccc21
inactive: outcome [1] | outcome [2] | activity, negative = cell killing [3, 7] -16.8% | activity, negative = cell killing [3, 8] -18.1% | activity, negative = cell killing [3, 9] -41.5%

Cc1ccc2c(c1)c1c3n2CCNC3CCC1 (stereo not drawn)
inactive: outcome [1] | outcome [2]

O=c1[nH]cnc2nc[nH]c12
inactive: outcome [1] | outcome [2] | activity, negative = cell killing [3, 7] -0.606% | activity, negative = cell killing [3, 8] 15.6% | activity, negative = cell killing [3, 9] -28.5% | activity, negative = cell killing [3, 10] -12.9%

O=C(NCN1CCOCC1)c1cnccn1
inactive: outcome [1] | outcome [2] | activity, negative = cell killing [3, 7] -3.93% | activity, negative = cell killing [3, 8] -22.6% | activity, negative = cell killing [3, 9] -8.03% | activity, negative = cell killing [3, 10] -4.53%

O=C(O)Cc1ccc(CCNS(=O)(=O)c2ccc(Cl)cc2)cc1
inactive: outcome [1] | outcome [2] | activity, negative = cell killing [3, 7] -9.63% | activity, negative = cell killing [3, 8] -6.01%

NC(=O)CCCCC1CCSS1 (stereo not drawn)
inactive: outcome [1] | outcome [2] | activity, negative = cell killing [3, 7] -3.9% | activity, negative = cell killing [3, 8] 6.2% | activity, negative = cell killing [3, 9] -23.7% | activity, negative = cell killing [3, 10] 2.37%

Cn1c(=O)c2c(ncn2CCO)n(C)c1=O
inactive: outcome [1] | outcome [2] | activity, negative = cell killing [3, 7] -5.04% | activity, negative = cell killing [3, 8] -0.441% | activity, negative = cell killing [3, 9] -29% | activity, negative = cell killing [3, 10] -21.7%

Nc1c2c(nc3c1CCC3)CCCC2
inactive: outcome [1] | outcome [2] | activity, negative = cell killing [3, 7] -2.28% | activity, negative = cell killing [3, 8] -13.4% | activity, negative = cell killing [3, 10] -27.2%

Cc1cc(C)c(NC(=O)CN(CC(=O)O)CC(=O)O)c(C)c1Br
inactive: outcome [1] | outcome [2] | activity, negative = cell killing [3, 7] -5.55% | activity, negative = cell killing [3, 8] -2.68% | activity, negative = cell killing [3, 9] -17.3% | activity, negative = cell killing [3, 10] -18.8%

CCN(CC)CCOC(=O)C(c1ccccc1)c1ccccc1
inactive: outcome [1] | outcome [2] | activity, negative = cell killing [3, 7] -13.3% | activity, negative = cell killing [3, 8] -3.55% | activity, negative = cell killing [3, 9] -25.1% | activity, negative = cell killing [3, 10] -20.1%

O=C(O)[C@@H]1[C@H]2C[C@H]3c4[nH]c5ccccc5c4CCN3C[C@@H]2CC[C@@H]1O
inactive: outcome [1] | outcome [2] | activity, negative = cell killing [3, 4] -17% | activity, negative = cell killing [3, 5] 2.22% | activity, negative = cell killing [3, 11] -34.6%

O=C(/C=C/c1ccccc1)OCc1ccccc1
inactive: outcome [1] | outcome [2] | activity, negative = cell killing [3, 7] -5.75% | activity, negative = cell killing [3, 8] -8.15% | activity, negative = cell killing [3, 9] -17.7% | activity, negative = cell killing [3, 10] -14.4%

CCCCC1(COC(=O)CCC(=O)O)C(=O)N(c2ccccc2)N(c2ccccc2)C1=O
inactive: outcome [1] | outcome [2] | activity, negative = cell killing [3, 4] -5.58% | activity, negative = cell killing [3, 5] -15.2% | activity, negative = cell killing [3, 6] -10.8% | activity, negative = cell killing [3, 11] -29.7%

CC(C)c1cc2c(cc1S(=O)(=O)O)[C@@]1(C)CCC[C@@](C)(C(=O)O)[C@@H]1CC2
inactive: outcome [1] | outcome [2] | activity, negative = cell killing [3, 7] -17.5% | activity, negative = cell killing [3, 8] -7.28% | activity, negative = cell killing [3, 9] -18.1% | activity, negative = cell killing [3, 10] -15.9%

O=C(O)C(S)C(S)C(=O)O (stereo not drawn)
inactive: outcome [1] | outcome [2]

CCCNC(C)C(=O)Nc1c(C)csc1C(=O)OC (stereo not drawn)
inactive: outcome [1] | outcome [2] | activity, negative = cell killing [3, 4] 8.39% | activity, negative = cell killing [3, 5] -2.83% | activity, negative = cell killing [3, 6] -13.6% | activity, negative = cell killing [3, 11] -41.7%

Nc1ccc(C(=O)Oc2ccccc2)c(O)c1
inactive: outcome [1] | outcome [2] | activity, negative = cell killing [3, 10] -12.2%
active: Potency ([3]; tumour line A) 11.2 µM
